About 83,000 compounds went through this panel and 20% of them were active in at least one assay; those are over-represented in the sample as a whole.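 Each cell line was grown in a 96-well plate and treated with one concentration of compound for 48 hours. Values below 10 were considered active.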 A number with no mark means an inactive call. Activity calls are given as the source filed them.
Key:
Assay in all cases: NCI-60 one-dose screen, 48 h (100 = growth as untreated, 0 = no growth, -100 = all killed)
Conditions in all cases: 10 µM unless noted
NCI-H23 lung = tested on: NCI-H23 lung
NCI-H226 lung = tested on: NCI-H226 lung
NCI-H322M lung = tested on: NCI-H322M lung
HOP-62 NSCLC = tested on: HOP-62 NSCLC
NCI-H460 lung = tested on: NCI-H460 lung
HOP-92 NSCLC = tested on: HOP-92 NSCLC
NCI-H522 lung = tested on: NCI-H522 lung
A549/ATCC NSCLC = tested on: A549/ATCC NSCLC
786-0 renal = tested on: 786-0 renal
COLO 205 colon = tested on: COLO 205 colon
DU-145 prostate = tested on: DU-145 prostate
K-562 leukemia = tested on: K-562 leukemia
MALME-3M melanoma = tested on: MALME-3M melanoma
MDA-MB-231 breast = tested on: MDA-MB-231 breast
RXF 393 renal = tested on: RXF 393 renal
SF-268 CNS = tested on: SF-268 CNS
SF-295 CNS = tested on: SF-295 CNS
SF-539 CNS = tested on: SF-539 CNS
UACC-257 melanoma = tested on: UACC-257 melanoma
M14 melanoma = tested on: M14 melanoma

SMILES	growth (NCI-H23 lung)	growth (NCI-H226 lung)	growth (NCI-H322M lung)	growth (HOP-62 NSCLC)	growth (NCI-H460 lung)	growth (HOP-92 NSCLC)	growth (NCI-H522 lung)	growth (A549/ATCC NSCLC)	growth (786-0 renal)	growth (COLO 205 colon)	growth (DU-145 prostate)	growth (K-562 leukemia)	growth (MALME-3M melanoma)	growth (MDA-MB-231 breast)	growth (RXF 393 renal)	growth (SF-268 CNS)	growth (SF-295 CNS)	growth (SF-539 CNS)	growth (UACC-257 melanoma)	growth (M14 melanoma)
Cc1ccc(Cl)cc1Nc1nc(C(F)(F)F)ccc1C(=O)N/N=C/c1cccnc1	37.4%	30.7%	25.1%	29.4%	18.3%	11.3%	-5.81% (active)	27.5%	2.05% (active)	38.9%	41.5%	7.72% (active)	15%	33.4%	11.6%	27.7%	-20.6% (active)	27.1%	28.2%	47.9%
CCOC(=O)c1c(NC(=O)c2ccc(C(C)C)cc2)sc2c(CN(C)C)c(O)ccc12	82.2%	85.2%	79.2%	89.9%	6.2% (active)	69.5%	97.2%	77%	-50.5% (active)	-24.5% (active)	78.2%	-31.3% (active)	-45.5% (active)	58.4%	44.2%	91.4%	4.37% (active)	75%	67.3%	-64% (active)
Cc1ccc(Sc2nnc(/N=C3\C(=O)Nc4ccccc43)s2)cc1	107%	106%	97.1%	96.5%	104%	96.4%	94.6%	92.1%	99.5%	116%	114%	95.5%	102%	104%	120%	98.9%	105%	101%	94.2%	101%
CCNc1cc(-c2cccc(OC(F)(F)F)c2)nc2ccc(N3CCCC3)cc12	7.13% (active)	37.3%	22.1%	-10.1% (active)	1.03% (active)	-6.27% (active)	-16.8% (active)	10.3%	-18.4% (active)	-65.9% (active)	28.6%	4.34% (active)	-32.2% (active)	15.3%	33.7%	48.8%	23.6%	48.9%	11.1%	7.92% (active)
N#CC1CCc2c(c(-c3cn[nH]c3C(F)(F)F)nc3c(F)cc4[nH]ncc4c23)C1 (stereo not given)	25.3%	48.8%	30.8%	34.8%	38.9%	36.5%	-14.6% (active)	75%	36.8%	7.05% (active)	48.2%	36.3%	18.1%	20.3%	21.7%	23.1%	73.8%	20.4%	48.6%	18.9%
N=C(N)c1ccc(-c2ccc(-c3cc(Cl)cc(Cl)c3)o2)o1	-75.4% (active)	43.9%	-77.4% (active)	-72.2% (active)	-78.3% (active)	50.5%	-70.4% (active)	-71% (active)	-61.9% (active)	-81.7% (active)	-87.7% (active)	-59.7% (active)	-89.6% (active)	-68.2% (active)	-88.8% (active)	-56.4% (active)	-83.5% (active)	-85% (active)	-73% (active)	-54.1% (active)
O=C1Nc2ccccc2/C1=C\c1nc(-c2ccccc2F)n2ccccc12	33.2%	-1.5% (active)	26%	-1.47% (active)	-20.4% (active)	40.4%	-23% (active)	26.5%	-34.5% (active)	72.8%	-26.7% (active)	74.1%	34.4%	8.66% (active)	-42.7% (active)	24.7%	38.1%	-1.95% (active)	45.7%	53.4%
O=C1COCCN1c1ccc(Nc2nc(Cl)nc(OCc3cn(Cc4ccccc4)nn3)n2)cc1	87.2%	95.1%	98.2%	87.5%	107%	82.5%	76.5%	95.7%	101%	105%	90.5%	33.2%	96.1%	95.4%	90.7%	80.9%	102%	98.2%	84.4%	76.1%
CC(C)(C)[Si](C)(C)O[C@H]1C(=O)C=CN2CC=C[C@@H]12	93.3% [100 µM]	94.4% [100 µM]	104% [100 µM]	111% [100 µM]	103% [100 µM]	93.9% [100 µM]	91.7% [100 µM]	110% [100 µM]	105% [100 µM]	122% [100 µM]	108% [100 µM]	105% [100 µM]	106% [100 µM]	105% [100 µM]	109% [100 µM]	101% [100 µM]	94.1% [100 µM]	99.4% [100 µM]	93.6% [100 µM]	108% [100 µM]
O=C(c1ccc(Cl)cc1)N1CCN(c2ccnc3cc(Cl)ccc23)CC1	98.4%	87.3%	96.5%	102%	96.2%	83.7%	56.5%	87%	93.5%	101%	112%	77.1%	84.4%	89.1%	77.5%	100%	95.8%	100%	91%	98%
COc1ccc2c(O)c(/C=C3\N=Nc4ncccc43)oc2c1C[C@H]1CCNC[C@H]1F	-3.41% (active)	1.06% (active)	9.44% (active)	5.59% (active)	-26% (active)	25.7%	-13.5% (active)	0.136% (active)	-18.6% (active)	-51.8% (active)	7.19% (active)	1.73% (active)	-21.6% (active)	-6.95% (active)	-44.4% (active)	-5.68% (active)	18.9%	-29.9% (active)	-6.32% (active)	-40.9% (active)
O=C(Nc1ccc(NC(=O)c2cc(=O)[nH]c3ccccc23)cc1)Nc1cccc(C(F)(F)F)c1	62.3%	87.9%	62.5%	-7.24% (active)	15.3%	42.6%	72.3%	86.3%	99.3%	70.1%	76.2%	53%	31.7%	26.7%	108%	50.7%	74.5%	50.1%	80.5%	69.9%
Cc1ccc(-c2nc(/C=C3/C(=O)Nc4ccccc43)c3ccccn23)cc1	72.6%	88.7%	88%	91.8%	40.7%	105%	57.7%	75.1%	104%	92.2%	-16.3% (active)	81.5%	116%	85.2%	38.2%	88%	91.9%	94.8%	102%	92.3%
CCOc1ccc(NC(=O)CSc2oc(-c3ccccc3)nc2S(=O)(=O)c2ccc(F)cc2)cc1	65.8%	80.2%	75.5%	58.2%	53.9%	31.1%	67.8%	46%	45.5%	93.2%	89.8%	65.9%	78.3%	64.2%	77.6%	60.2%	50%	6.59% (active)	70.1%	86.9%
O=C(Nc1nn(-c2ccc(Cl)cc2Cl)nc1-c1ccccc1)c1ccccc1	97.2%	98.6%	99.2%	77.3%	107%	86.9%	87.2%	94.7%	94.3%	99.3%	131%	91.9%	80.2%	98.3%	111%	107%	56.9%	121%	106%	87.1%

— PubChem BioAssay (NCI)
